Measurements: PubChem BioAssay (Tox21)
Inconclusive results are not listed. Activity calls are given as the source filed them. Unless noted, the call rests on the fitted dose curve.

How the values were obtained:
[1] = Nuclear factor erythroid 2-related factor 2/antioxidant responsive element (Nrf2/ARE) small molecule agonists: qHTS cell viability counter screen in human keratinocytes (AID 1919968; active means well fitted curve in the direction sought with a large enough effect in the repeat runs; an effect the other way counts as inactive or inconclusive; further: nearly all actives have a fitted effect of over 55% in size)
How it was run: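 Cells of the KeratinoSens line were plated at 1,500 per well and left for 5 h before compound transfer from DMSO stocks. After a 23 h incubation (37 C, 5% CO2), CellTiter-Fluor was added. Signal was taken as fluorescence intensity 1 h later.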

[2] = Nuclear factor erythroid 2-related factor 2/antioxidant responsive element (Nrf2/ARE) small molecule agonists: luciferase reporter gene qHTS assay in human keratinocytes (AID 1919969); further: nearly all actives have a fitted effect of over 35% in size
[3] = molecular target: Gonadotropin-releasing hormone receptor (Homo sapiens) (UniProt P30968); test: Human gonadotropin-releasing hormone receptor (GnRHR) small molecule agonists, calcium flux assay in GnRHR-HEK293 cells (AID 1920063); further: nearly all actives have a fitted effect of over 35% in size
How it was run: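 Compounds dissolved in DMSO are pin-transferred onto dye-loaded GnRHR-HEK293 cells, which were seeded 18 h before at 37 C/5% CO2. Calcium signal is read as fluorescence intensity at 1 s intervals for 3 min.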

[4] = molecular target: KiSS-1 receptor (Homo sapiens) (UniProt Q969F8); test: Human kisspeptin (KISS1R) small molecule agonists, calcium flux assay in KISS1R-HEK293 cells (AID 1920064; active means well fitted curve in the direction sought with a large enough effect in the repeat runs; an effect the other way counts as inactive or inconclusive)
How it was run: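 Cell line: HEK293, stable human KISS1R. Dye loading 1 h at 37 C after 18 h culture. Read: kinetic fluorescence, 480/540 nm, 3 min at 1 s intervals.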

[5] = p53 small molecule agonists, cell-based qHTS assay with human liver microsomes (AID 1963577)
How it was run: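 Compounds act here after metabolic activation: human liver microsomes and NADPH, both at 0.5 mg/mL final, were co-added to p53RE-bla cells. Incubation ran 16 h at 37 C, followed by LiveBLAzer detection.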

[6] = p53 small molecule agonists, cell-based qHTS assay with rat liver microsomes (AID 1963578)
How it was run: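 Read-out is beta-lactamase reporter fluorescence (LiveBLAzer, 2 h, room temperature, dark) in p53RE-bla cells treated 16 h at 37 C with compound, rat liver microsomes and NADPH, both 0.5 mg/mL final.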

[7] = p53 small molecule agonists, cell-based qHTS assay with human liver microsomes: qHTS cell viability counter screen (AID 1963579); further: nearly all actives have a fitted effect of over 45% in size
How it was run: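 Cells carrying the p53 response-element beta-lactamase reporter are treated for 16 h at 37 C with test compounds in the presence of human liver microsomes and NADPH (both 0.5 mg/mL final); ATP-based CellTiter-Glo luminescence then reports viability.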

[8] = p53 small molecule agonists, cell-based qHTS assay with rat liver microsomes: qHTS cell viability counter screen (AID 1963580); further: nearly all actives have a fitted effect of over 45% in size
How it was run: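 Counter screen for cytotoxicity under metabolic activation: rat liver microsomes and NADPH, 0.5 mg/mL final each, added with compounds to p53RE-bla HCT-116 cells; 16 h at 37 C, then ATP luminescence read.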

[9] = p53 small molecule agonists, cell-based qHTS assay: qHTS cell viability counter screen (AID 1963581); further: nearly all actives have a fitted effect of over 45% in size
How it was run: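 ATP content measured by luminescence in HCT-116 p53RE-bla cells treated 16 h at 37 C, same wells as the reporter screen.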

[10] = p53 small molecule agonists, cell-based qHTS assay (AID 1963582; active means well fitted activation curve with a large enough effect in the signal ratio in the repeat runs, not every such curve was filed as active; the % refers to the signal ratio)
How it was run: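 16 h compound exposure (37 C) of p53 response element–bla cells, preceded by 5 h recovery at 37 C/5% CO2; read-out via LiveBLAzer B/G FRET substrate, 2 h RT, fluorescence intensity.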

[11] = molecular target: 5-hydroxytryptamine receptor 2A (Homo sapiens) (UniProt P28223); test: 5-hydroxytryptamine receptor 2A (HTR2A) small molecule antagonists, cell-based qHTS assay (AID 1963586); further: nearly all actives have a fitted effect of over 45% in size
How it was run: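 CHO cells stably expressing human HTR2A were plated for 18 h at 37 C, then loaded with calcium dye for 1 h. Compounds were preincubated 5 min at room temperature before DOI (4 nM solution) was added. Kinetic fluorescence was read for 3 min.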

[12] = molecular target: 5-hydroxytryptamine receptor 2A (Homo sapiens) (UniProt P28223); test: 5-hydroxytryptamine receptor 2A (HTR2A) small molecule agonists, cell-based qHTS assay (AID 1963587); further: nearly all actives have a fitted effect of over 30% in size
How it was run: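 HTR2A-CHO cells, plated 18 h at 37 C/5% CO2, dye-loaded 1 h at 37 C; compounds in DMSO added by pin tool (agonist mode). Intracellular calcium flux read as kinetic fluorescence on FDSS over 2 min at 1 s intervals.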

[13] = molecular target: Muscarinic acetylcholine receptor M1 (Homo sapiens) (UniProt P11229); test: Cholinergic receptor muscarinic 1 (CHRM1) small molecule antagonists, cell-based qHTS assay (AID 1963588); further: nearly all actives have a fitted effect of over 40% in size
How it was run: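 Compounds were tested at 15 concentrations in three independent runs. Dye-loaded CHRM1-CHO cells were exposed 5 min at room temperature before stimulation by acetylcholine added at 50nM. Intracellular calcium was read kinetically on FDSS for 3 min.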

[14] = molecular target: Muscarinic acetylcholine receptor M1 (Homo sapiens) (UniProt P11229); test: Cholinergic receptor muscarinic 1 (CHRM1) small molecule agonists, cell-based qHTS assay (AID 1963589); further: nearly all actives have a fitted effect of over 35% in size
How it was run: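 Homogeneous fluorescence calcium flux, agonist mode. Human M1-expressing CHO cells; compound dosed at 15 concentrations, three independent runs; signal sampled every 1 sec.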

[15] = cAMP Responsive Elements (CRE) small molecule agonists, cell-based qHTS assay (AID 1963590)
How it was run: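 HEK 293T cells stably bearing CRE-bla were plated at 2,000 cells per well and rested 18 h. Compounds, positive controls or DMSO were added for 3 h at 37 C. LiveBLAzer B/G substrate was then loaded for 2 h at room temperature.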

[16] = cAMP Responsive Elements (CRE) small molecule antagonists, cell-based qHTS assay (AID 1963591; active means well fitted inhibition curve with a large enough effect in the signal ratio in the repeat runs, not every such curve was filed as active; the % refers to the signal ratio)
How it was run: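 First, CRE-bla HEK293T cells settled 18 h at 37 C. Next, compound and 0.25 uM final NKH477 were applied for 3 h. Last, LiveBLAzer B/G substrate was loaded for 2 h at room temperature.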

[17] = molecular target: Beta-2 adrenergic receptor (Homo sapiens) (UniProt P07550); test: Adrenergic beta2 receptor (ADRB2) small molecule agonists, cell-based qHTS assay (AID 1963593);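 further: CHO cells stably overexpressing human ADRB2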
How it was run: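 CHO cells stably over-expressing ADRB2 were plated overnight at 37C, then dosed with compounds plus a stimulation mix containing 100uM IBMX and 25uM Ro-20-1724 for 0.5hr at room temperature. cAMP was measured by HTRF competition, 1hr.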

[18] = molecular target: D(2) dopamine receptor (Homo sapiens) (UniProt P14416); test: Dopamine D2 receptor (DRD2) small molecule agonists, cell-based qHTS assay (AID 1963594); further: nearly all actives have a fitted effect of over 35% in size
How it was run: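 HEK293 cells stably expressing DRD2 were cultured 24 h at 37 C, then given Ro20-1724 (0.1 mM final) and compounds for 10 min at room temperature. NKH477 (200nM) was then added for 30 min. cAMP was read by HTRF.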

[19] = molecular target: D(2) dopamine receptor (Homo sapiens) (UniProt P14416); test: Dopamine D2 receptor (DRD2) small molecule antagonists, cell-based qHTS assay (AID 1963595; active means well fitted inhibition curve with a large enough effect in the signal ratio in the repeat runs, with a control signal flat; the % refers to the signal ratio)
How it was run: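 Antagonism was scored as restored cAMP in HEK293-DRD2 cells. These cells were stimulated with 200 nM NKH477 and 12 nM quinpirole for 30 min at room temperature, in the presence of 0.1 mM Ro20-1724.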

[20] = molecular target: Beta-2 adrenergic receptor (Homo sapiens) (UniProt P07550); test: Adrenergic beta2 receptor (ADRB2) small molecule antagonists, cell-based qHTS assay (AID 1963592); further: series mostly up to about 92 µM; nearly all actives have a fitted effect of over 50% in size
How it was run: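 Assay format: CHO-ADRB2 cells, 18-20hr seeding at 37C/5% CO2, then compound plus 1nM isoproterenol agonist mix for 0.5hr RT. Homogeneous time-resolved fluorescence cAMP detection after 1hr, expressed as 665/615 nm ratio.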

Measured: Potency

Gonadotropin-releasing hormone receptor (Homo sapiens), sequence (P30968 whole entry, looked up): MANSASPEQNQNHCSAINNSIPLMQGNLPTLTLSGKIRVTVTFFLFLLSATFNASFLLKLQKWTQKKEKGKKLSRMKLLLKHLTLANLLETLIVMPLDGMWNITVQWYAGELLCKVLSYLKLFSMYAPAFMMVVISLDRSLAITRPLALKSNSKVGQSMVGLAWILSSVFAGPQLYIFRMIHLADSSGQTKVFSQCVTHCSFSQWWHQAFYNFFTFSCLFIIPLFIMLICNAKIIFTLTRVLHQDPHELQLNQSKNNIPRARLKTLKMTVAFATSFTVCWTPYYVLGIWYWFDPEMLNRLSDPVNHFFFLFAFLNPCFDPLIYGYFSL
KiSS-1 receptor (Homo sapiens), sequence (Q969F8 whole entry, looked up): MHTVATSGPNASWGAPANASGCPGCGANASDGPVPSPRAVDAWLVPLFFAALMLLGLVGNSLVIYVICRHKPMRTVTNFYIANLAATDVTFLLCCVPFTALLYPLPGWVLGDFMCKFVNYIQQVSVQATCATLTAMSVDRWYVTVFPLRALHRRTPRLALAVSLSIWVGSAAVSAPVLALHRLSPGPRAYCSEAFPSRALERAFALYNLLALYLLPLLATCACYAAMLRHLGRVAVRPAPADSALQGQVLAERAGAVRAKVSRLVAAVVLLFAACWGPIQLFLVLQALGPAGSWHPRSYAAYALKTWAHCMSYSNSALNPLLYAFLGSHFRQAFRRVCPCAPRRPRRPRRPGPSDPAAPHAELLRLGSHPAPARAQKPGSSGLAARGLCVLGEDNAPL
5-hydroxytryptamine receptor 2A (Homo sapiens), sequence (P28223 whole entry, looked up): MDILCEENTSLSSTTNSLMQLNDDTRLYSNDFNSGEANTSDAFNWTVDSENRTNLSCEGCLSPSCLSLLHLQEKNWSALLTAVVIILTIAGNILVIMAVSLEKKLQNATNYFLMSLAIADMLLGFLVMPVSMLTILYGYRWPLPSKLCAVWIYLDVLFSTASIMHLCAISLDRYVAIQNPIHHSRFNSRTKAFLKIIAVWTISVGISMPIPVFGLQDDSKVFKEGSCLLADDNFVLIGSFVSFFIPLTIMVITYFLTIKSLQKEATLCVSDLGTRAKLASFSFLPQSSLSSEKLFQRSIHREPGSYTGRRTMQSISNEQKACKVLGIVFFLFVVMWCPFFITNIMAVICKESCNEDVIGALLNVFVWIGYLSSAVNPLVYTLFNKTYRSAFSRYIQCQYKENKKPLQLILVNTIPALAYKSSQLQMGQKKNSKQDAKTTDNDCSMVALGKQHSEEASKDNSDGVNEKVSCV
Beta-2 adrenergic receptor (Homo sapiens), sequence (P07550 whole entry, looked up): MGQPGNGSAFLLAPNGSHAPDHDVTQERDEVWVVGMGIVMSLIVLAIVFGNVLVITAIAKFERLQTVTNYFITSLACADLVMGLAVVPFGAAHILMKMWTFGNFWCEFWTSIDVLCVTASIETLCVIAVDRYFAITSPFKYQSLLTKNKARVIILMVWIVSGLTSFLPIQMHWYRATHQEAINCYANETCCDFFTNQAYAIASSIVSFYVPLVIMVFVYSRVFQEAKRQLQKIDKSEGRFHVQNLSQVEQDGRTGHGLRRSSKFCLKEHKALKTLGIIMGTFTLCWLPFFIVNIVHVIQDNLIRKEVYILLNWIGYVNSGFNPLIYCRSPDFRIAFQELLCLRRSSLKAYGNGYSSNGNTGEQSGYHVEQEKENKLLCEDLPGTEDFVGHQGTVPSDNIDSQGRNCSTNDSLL
D(2) dopamine receptor (Homo sapiens), sequence (P14416 whole entry, looked up): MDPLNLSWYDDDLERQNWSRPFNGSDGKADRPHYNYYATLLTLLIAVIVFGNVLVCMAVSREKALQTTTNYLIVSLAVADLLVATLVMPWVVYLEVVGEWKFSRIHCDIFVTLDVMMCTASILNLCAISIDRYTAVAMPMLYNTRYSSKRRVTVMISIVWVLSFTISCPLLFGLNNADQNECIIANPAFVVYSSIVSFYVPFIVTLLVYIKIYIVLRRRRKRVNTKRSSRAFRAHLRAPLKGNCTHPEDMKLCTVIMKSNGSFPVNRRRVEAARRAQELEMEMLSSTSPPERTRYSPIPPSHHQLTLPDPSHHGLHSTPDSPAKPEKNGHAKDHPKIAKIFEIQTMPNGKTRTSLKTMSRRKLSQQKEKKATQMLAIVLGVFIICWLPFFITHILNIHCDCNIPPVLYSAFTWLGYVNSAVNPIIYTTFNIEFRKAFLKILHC
Muscarinic acetylcholine receptor M1 (Homo sapiens), sequence (P11229 whole entry, looked up): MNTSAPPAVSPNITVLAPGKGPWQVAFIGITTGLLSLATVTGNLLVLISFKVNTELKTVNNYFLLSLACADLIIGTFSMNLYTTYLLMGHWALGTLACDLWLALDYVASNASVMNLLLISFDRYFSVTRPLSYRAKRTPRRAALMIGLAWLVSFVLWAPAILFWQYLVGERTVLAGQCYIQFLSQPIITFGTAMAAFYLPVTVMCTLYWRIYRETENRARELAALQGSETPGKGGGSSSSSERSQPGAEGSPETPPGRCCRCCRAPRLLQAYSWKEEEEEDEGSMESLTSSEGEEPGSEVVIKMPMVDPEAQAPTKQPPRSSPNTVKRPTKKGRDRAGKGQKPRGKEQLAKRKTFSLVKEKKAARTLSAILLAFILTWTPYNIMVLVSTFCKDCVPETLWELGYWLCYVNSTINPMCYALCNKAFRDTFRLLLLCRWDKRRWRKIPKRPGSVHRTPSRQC

CCCC(C)=O
not listed: [20]
inactive: all other assays above

Cc1cccc2n[nH]nc12
not listed: [13] | [16]
inactive: all other assays above

OCCc1ccccc1
inactive: all assays above

COCN(COC)c1nc(N(COC)COC)nc(N(COC)COC)n1
not listed: [17]
inactive: all other assays above

C=CCOC(=O)CC(C)C
not listed: [11] | [13] | [20]
inactive: all other assays above

CC(=O)OC/C=C(\C)CCC=C(C)C
not listed: [17] | [18]
inactive: all other assays above

CCCCC(CC)COC(=O)CS (stereo not given)
not listed: [17]
inactive: all other assays above
